Molecules are shown by their SMILES. In all, about 69,000 compounds went through this assay and about 8,600 (12%) showed an effect of 50% or more. Only a selection was taken, and strong results are over-represented in it overall.

Results on 56 compounds are retold here after ChEMBL document CHEMBL4513216, “Probing the Open Global Health Chemical Diversity Library for Multistage-Active Starting Points for Next-Generation Antimalarials” (ACS Infect Dis, 2020).

The test system of the experiment is Plasmodium berghei. Briefly: Screen against P. berghei liver stage (PbLuc), transformed with Luciferase, at 10uM. The class given is functional, HepG2. The settings on record: tested at 10 uM.
As to `COCCC(C)NC(=O)N1CCSC(C)(C)C1` (stereo unspecified), the INHIBITION was found to be 48.3%.

Consider `Cc1ccc(C2CN(CCCS(=O)(=O)C(C)C)CCO2)c(C)c1` (stereo unspecified), for which the INHIBITION worked out at -20.3%.

Turning to `CCc1nn(-c2cc(Oc3ccccc3)nc(C)n2)c(N)c1C#N`, the INHIBITION was 31.8%.

For `Fc1ccc(CC2CCN(Cc3nccs3)CC2)cc1`, the INHIBITION was 38.7%.

As to `CCN1CCN(c2nc(O)cc(Cc3ccccc3F)n2)CC1`, the INHIBITION turned out to be 10.9%.

As for `COCCN1CCC2(CC1)CN(C(=O)c1ccccc1)CCO2`, the INHIBITION is 39.5%.

As for `CC(C)NC(=O)c1cc2c(s1)CCN2C(=O)CN(C)C`, the INHIBITION was 8.67%.

Regarding `Cc1cnn(CC(C)NCc2ccc(OCc3cccnc3)cc2)c1` (stereo unspecified), the INHIBITION worked out at 58.5%.

With `O=C(Nc1cccnc1)NC1CCN(c2ccccc2OC(F)F)C1` (stereo unspecified), the INHIBITION was 56.6%.

On to `CCn1nnc2c1CCN(S(C)(=O)=O)C2COCc1ccccc1` (stereo unspecified), for which the INHIBITION came out at -3.51%.

Take `COc1ccc(N(c2ccc(C)cc2)c2ccc(C(=O)O)s2)cc1`: the INHIBITION turned out to be 27.8%.

With `COCc1n[nH]c2c1CN(Cc1cccs1)C2`, the INHIBITION stood at 64.5%.

For the compound `Cc1cc(CCC(=O)N(C)C)nc(C2CCCCN2)n1` (stereo unspecified), the INHIBITION is listed as 26.3%.

For the compound `Cc1ccc(C(CNC(=O)NCc2ccccn2)N2CCOCC2)o1` (stereo unspecified), the INHIBITION was 11.783%.

Take `O=C(NC[C@]12COC[C@H]1CN(Cc1nccs1)C2)c1ccccc1`: the INHIBITION was 23.7%.

Regarding `COCCCNC(=O)c1cc(-c2ccc(OC)cc2)nn1C`, the INHIBITION was 3.19%.

For `CC(C(=O)O)n1nc(C(F)(F)F)c(Br)c1C1CC1` (stereo unspecified), the INHIBITION was 38.3%.

For `CC(C)(C)c1ncc(CNCC2CCCN2c2cccnn2)s1` (stereo unspecified), the INHIBITION is given as 31.3%.

As for `CCS(=O)(=O)c1ccccc1N1CCC(NC(C)=O)CC1`, the INHIBITION is recorded as 6%.

As to `Cc1ccsc1CN(Cc1ccccn1)CC(O)CO` (stereo unspecified), the INHIBITION is 19.7%.

Take `CC(C)c1noc(CCCC(=O)N2CCN(Cc3cccnc3)CC2)n1`: the INHIBITION is reported as -40.2%.

Take `CC(C)NC(=O)c1cc(-c2ccc(S(C)(=O)=O)cc2)c2cnn(C)c2n1`: the INHIBITION came to 94.6%.

Take `Cc1ccccc1CCCN(C)S(C)(=O)=O`: the INHIBITION is given as 24.2%.

Turning to `CCc1ccccc1OC1CN(C(=O)CN(C)Cc2ccncc2)C1`, the INHIBITION is 58.1%.

As to `O=C(c1cccs1)N1CCC(Cn2nc(-c3ccco3)ccc2=O)CC1`, the INHIBITION came to 33.5%.

Regarding `CCOc1ccc(C(=O)N2CCCS2(=O)=O)cc1OC`, the INHIBITION came out at 11.2%.

As to `COCc1nc(C2CC2)nn1-c1cccc(F)c1`, the INHIBITION turned out to be -19.8%.

On to `CCN1CCCC(C)(C(=O)NCc2nccn2Cc2ccccc2)C1` (stereo unspecified), for which the INHIBITION is 47.2%.

`c1ccc(-c2ncc3c(n2)C2(CCN(CC4CC4)C2)COC3)cc1` (stereo unspecified): the INHIBITION worked out at 66.2%.

Turning to `COCc1cn(CC2CCN(Cc3cc(C)[nH]n3)CC2)nn1`, the INHIBITION came to 26.7%.

For `CCN(Cc1ccoc1)C(=O)C1CN(C(=O)OC(C)(C)C)C1`, the INHIBITION was -26.7%.

For `Cn1cc(CN(Cc2ccccn2)Cc2ccccc2Cl)cn1`, the INHIBITION is reported as -10.4%.

`CCOc1cc(-c2cc(=O)n3c(n2)CCCCC3)ccc1O`: the INHIBITION was -6.09%.

Regarding `c1ccc(Cn2cccn2)c(CNCC2CNc3ccnn3C2)c1` (stereo unspecified), the INHIBITION stood at 45.8%.

As to `CCS(=O)(=O)N1CCCC2(COCCN(c3cnccn3)C2)C1` (stereo unspecified), the INHIBITION worked out at 45.8%.

Consider `COCCCNC1N=C(n2nc(C)cc2C)Nc2sc3c(c21)CCCC3` (stereo unspecified), for which the INHIBITION worked out at 88.8%.

Take `CC(=O)NCc1cc2n(n1)CCN(Cc1cccc(CCN)c1)C2`: the INHIBITION came to -7.53%.

`CC(C)n1cc(C(=O)NCCCc2csc(N)n2)cn1`: the INHIBITION is 69.1%.

Consider `CN1CCCC1CNC(=O)CCCOc1cccc(F)c1` (stereo unspecified), for which the INHIBITION is 11.5975%.

In the case of `O=C1OCCCN1Cc1nc(-c2ccc(N3CCCCC3)cc2)no1`, the INHIBITION is recorded as 55.5%.

`CN(c1nc(Cn2cnccc2=O)cs1)C1CC1`: the INHIBITION was 55.5%.

For `CCn1c(C)nnc1SCCNc1cc(COC)ncn1`, the INHIBITION came out at 8.51%.

Consider `CCN1CC[C@]2(CN(Cc3nccs3)C[C@H]2c2ccccc2)C1=O`, for which the INHIBITION is 13.7%.

`Cc1cccc(CN2CCCC3(CCN(CC(=O)N(C)C)C3=O)C2)n1` (stereo unspecified): the INHIBITION was determined as 27.6%.

For the compound `CN(C)CC(C)(C)Cn1cnc(-c2ccccc2)c1-c1ccncc1`, the INHIBITION is given as -18.1%.

Regarding `Cc1noc(C)c1-c1cccc(C2CCCNC2)n1` (stereo unspecified), the INHIBITION was -57.4%.

`O=C(O)c1c(-c2cncnc2)ncc2c1CCN(Cc1ccco1)C2`: the INHIBITION amounted to -27.1%.

Consider `Cc1cc(C)n(CC2CCCN2C(=O)c2cccnc2N(C)C)n1` (stereo unspecified), for which the INHIBITION was 21%.

As for `CCOCCC(=O)N1CCCC(c2cc(C(F)(F)F)[nH]n2)C1` (stereo unspecified), the INHIBITION is 7.97%.

Turning to `COc1ccc2c(c1)OCC(CNC1CCc3ncnn3C1)=C2` (stereo unspecified), the INHIBITION is reported as 35.1%.

As to `COc1ccc(CNCC2CN(C3CC3)CCO2)cc1C` (stereo unspecified), the INHIBITION turned out to be 10.2%.

On to `O=C1C(NCc2ccc3c(c2)CCO3)CCN1Cc1ccccc1` (stereo unspecified), for which the INHIBITION was found to be 6.88%.

For the compound `CC(=O)NCC[C@H]1CC(C)(C)Oc2ccccc21`, the INHIBITION is on record as 18.9%.

Turning to `Cc1nc(CN2C[C@@H]3CN(c4ncccn4)C[C@@H]3C2=O)cs1`, the INHIBITION is -12.1%.

On to `CSc1ccccc1CN1C[C@H]2CC[C@@H](C1)N(CC1CC1)C2=O`, for which the INHIBITION was determined as 28.3%.

As for `Cc1c[nH]c(CN2CCCCC2CCn2cccn2)c(C)c1=O` (stereo unspecified), the INHIBITION was 51.8%.
